In PubChem BioAssay (NCATS):
Several values for one entry are separate records, joined by “and”; a condition that tells them apart may be missing. Equal values may be shown once. Records with an inconclusive call do not appear. Unmarked numbers belong to inactive results. Calls come from the whole dose curve; as a rule, active = well fitted curve in the direction sought with a large enough effect; inconclusive = small, poorly fitted or top-dose-only effect, or another doubt; inactive = no such curve, though single readings can be large or run the other way.

Assay: qHTS Assay for Identifying Gametocytocidal Compounds (AID 743244);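 note: actives lower the fluorescent signal which means gametocytes are killed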
Conditions: P. falciparum 3D7 stage III-V gametocytes, alamarBlue, 72 h; max response: active compounds read low
Summary of the method: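 Compounds are pinned into medium, gametocytes (stage III–V, 3D7, 20,000 cells/well) added, and plates held 72 h at 37 °C in 5% CO2. AlamarBlue follows for 24 h before fluorescence reading.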
% is set by controls: 0 for no effect and ±100 for the full control effect.

SMILES | max response
CC(C)C1=CC2=CC[C@@H]3[C@](C)(CCC[C@@]3(C)C(=O)O)[C@H]2CC1 | -5.77%
FC(F)(F)C(F)(F)C(F)(F)C(F)(F)C(F)(F)C(F)(F)F | 13.2%
Cc1c(C)c2c(c(C)c1OC(=O)CCC(=O)O)CC[C@@](C)(CCC[C@H](C)CCC[C@H](C)CCCC(C)C)O2 | -1.05%
O=C(OCc1ccccc1)c1cccnc1 | -1.85%
Cc1cc2nc3c(=O)[nH]c(=O)nc-3n(C[C@H](O)[C@H](O)[C@H](O)COP(=O)(O)OP(=O)(O)OC[C@H]3O[C@@H](n4cnc5c(N)ncnc54)[C@H](O)[C@@H]3O)c2cc1C | -3.17%
c1ccc2c(c1)OCC(CN1CCCCC1)O2 (configuration not stated) | -2.04%
C[N+]1(C)[C@@H]2CC(OC(=O)C(O)(c3cccs3)c3cccs3)C[C@H]1[C@@H]1O[C@@H]12 (some centres not stated) | 8.38%
O=C(O)CN(CC(=O)O)CC1=CC2C(=CC1=O)Oc1cc(O)c(CN(CC(=O)O)CC(=O)O)cc1C21OC(=O)c2ccccc21 (configuration not stated) | 5.31%
C=CC1=C(C(=O)O)N2C(=O)[C@@H](NC(=O)/C(=N\O)c3csc(N)n3)[C@H]2SC1 (stereo in doubt) | 1.2% and 8.54%
Cc1ncc(C[n+]2csc(CCOP(=O)(O)OP(=O)(O)O)c2C)c(N)n1 | 0.908%
COc1c(O[C@@H]2O[C@H](CO)[C@@H](O)[C@H](O)[C@H]2O)cc2c(c1OC)-c1ccc(SC)c(=O)cc1[C@@H](NC(C)=O)CC2 | 22%
O=C(CO)[C@@H](O)[C@H](O)[C@@H](O)C(=O)O | 23.9%
CC(=C\c1ccccc1)/C=C1/SC(=S)N(CC(=O)O)C1=O | 8.93%
CCCOC(=O)c1ccccc1O | -13%
CC(=O)N[C@@H]1C(O[C@H]2O[C@H](C(=O)O)C(O)[C@H](O)[C@H]2O)[C@H](O)[C@@H](CO)O[C@H]1O[C@@H]1C(C(=O)O)O[C@@H](O[C@H]2[C@H](O)[C@@H](CO)OC(O)[C@@H]2NC(C)=O)[C@H](O)[C@H]1O (some centres not stated) | -1.86%
CC(C)(C)NCC(O)CSc1nc(-c2ccc(C(N)=O)s2)cs1 (configuration not stated) | 20.6%

SMILES | max response
CC1CC(O)CC(C)(C)C1 (configuration not stated) | -5.15%
CCCCCCCCCCCCCCCCCCOCC(COP(=O)([O-])OCC[N+](C)(C)C)OC (configuration not stated) | 3.69%
OC[C@@H](O)C(O)[C@H](O)CO | 3.78%
CC1(C)S[C@@H]2[C@H](NC(=O)C3(N)CCCCC3)C(=O)N2[C@H]1C(=O)O | 7.96%
COc1ccc(C[C@H](C)NC[C@@H](O)c2ccc(O)c(NC=O)c2)cc1 | -5.27%
O=C(c1cc2ccccc2o1)N1CCN(Cc2ccccc2)CC1 | 7.29%
O=C(CCCN1CCC(C(=O)c2ccc(F)cc2)CC1)c1ccc(F)cc1 | 18.4%
C[Se]CC[C@H](N)C(=O)O | 8.55%
NC(=O)CC[C@@H]1NC(=O)[C@H](Cc2ccccc2)NC(=O)[C@H](Cc2ccc(O)cc2)NC(=O)[C@@H](N)CSSC[C@@H](C(=O)N2CCC[C@H]2C(=O)N[C@@H](CCCN=C(N)N)C(=O)NCC(N)=O)NC(=O)[C@H](CC(N)=O)NC1=O | -1.4% and -14.5%
COC1[C@@H](O[C@@H]2O[C@H](C)[C@@H](O[C@H]3C[C@@](C)(O)[C@H](OC(=O)CC(C)C)[C@H](C)O3)[C@H](N(C)C)[C@H]2O)[C@@H](CC=O)C[C@@H](C)[C@@H](O)/C=C/C=C/C[C@@H](C)OC(=O)C[C@H]1OC(C)=O (some centres not stated) | 6%
CC1CCC(NC(=O)N(CCCl)N=O)CC1 (configuration not stated) | 3.88%
O=P(O)(O)OC[C@H]1O[C@](O)(COP(=O)(O)O)[C@@H](O)[C@@H]1O | 2.17%
COc1cc2c(cc1OC)[C@@H](c1ccccc1)CN(C)CC2 | -3.71%
CCC[C@@H]1C[C@@H](C(=O)N[C@@H]([C@H]2O[C@H](SC)[C@H](O)[C@@H](O)[C@H]2O)[C@H](C)Cl)N(C)C1 | -8.48%
CC(C)(C)NCC(O)c1ccc(O)c(CO)n1 (configuration not stated) | 6.55%
Cc1nc(NS(=O)(=O)c2ccc(N)cc2)nc(C)c1Br | 21.7%
